PubChem BioAssay AID493034 (The Scripps Research Institute Molecular Screening Center, 2011)
The campaign covered roughly 2,400 compounds. About 2,200 (92%) were called active.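 How the source made its calls: active means mean inhibition over triplicate runs exceeds the cutoff derived for the earlier primary screen (cut at about 25% in these data); inactive means the rest.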 So high a share suggests a set chosen from earlier hits. This is one part of the list.

target: Platelet-activating factor acetylhydrolase IB subunit alpha2 (Homo sapiens) (UniProt P68402); assay: PAFAH1B2 inhibitors, confirmation, biochemical, fluorescence polarization, FP-rhodamine probe, triplicate (AID 493034); settings: recombinant PAFAH1B2, FP-rhodamine probe fluorescence polarization; at 3.39 µM; active compounds read high;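 further: 0% = enzyme with DMSO and 100% = wells lacking PAFAH1B2 protein; inhibitors lower polarization by leaving the probe unbound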
Sequence (P68402 whole entry, looked up): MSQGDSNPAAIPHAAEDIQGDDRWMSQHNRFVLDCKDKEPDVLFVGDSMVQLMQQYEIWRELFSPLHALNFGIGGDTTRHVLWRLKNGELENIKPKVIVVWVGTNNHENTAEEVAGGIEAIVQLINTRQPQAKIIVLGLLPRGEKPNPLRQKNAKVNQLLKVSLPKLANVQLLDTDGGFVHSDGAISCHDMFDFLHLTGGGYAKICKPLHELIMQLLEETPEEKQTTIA

inhibition, inactive:
O=C(CNS(=O)(=O)c1ccccc1)NCC(=O)OCc1ccc(Br)cc1 23.9%
O=C(Oc1ccc(-c2ccccc2)cc1)c1ccco1 23.7%
Cc1ccc(S(=O)(=O)N2[C@@H](c3ccccc3)C(C(=O)O)=CC[C@H]2c2cccc(C)c2)cc1 21.1%
COc1cc(C(=O)O[C@H]2CC(C)=CC[C@@]3(C)CC[C@@](O)(C(C)C)[C@H]23)ccc1O 23.9%
O=c1c2c(nc3cc(-c4ccc(Cl)cc4)[nH]n13)CCS2 11.7%
CCc1ccc(S(=O)(=O)NCCc2csc(-c3ccccc3)n2)s1 22.1%
O=C(O)c1ccc(NS(=O)(=O)c2ccc(Cl)c(Cl)c2)cc1O 20.1%
CC(C)c1ccc(-c2nc(N3CCOCC3)[nH]c(=O)c2C#N)cc1 23.2%
CCOC(=O)N1CCN(C(=O)c2ccccc2NC(=O)COc2ccccc2)CC1 1.01%
Cc1ccc(S(=O)(=O)N2[C@@H](c3ccc(Cl)cc3)C(C(=O)O)=C[C@H]2C(C)(C)C)cc1 21%
O=C(CSc1ccccc1)NC(=O)NCc1ccccc1 21.7%
CCc1ccc2[nH]c(O)c(N=NC3=NC(=O)CS3)c2c1 22.3%
Cc1ccc(S(=O)(=O)/N=C2\SC(CC(=O)Nc3ccc(F)cc3)C(=O)N2c2ccccc2)cc1 (stereo not given) 23.5%
N#C/C(=C\c1cc2c(cc1Br)OCO2)c1ccc(C(=O)O)cc1 23.6%
O=c1[nH]c(CSc2nc3ccccc3s2)nc2ccccc12 16.8%
COc1ccc(S(=O)(=O)Nc2ccc3c(c2)C(=O)N([C@H](C)CO)C[C@H](C)[C@@H](CN(C)S(=O)(=O)c2ccccc2)O3)cc1 22.7%
CCCCCCCCCCCC(=O)O 21.5%
Cc1ccc(S(=O)(=O)n2nc(-c3cccnc3)nc2N)cc1 23.2%
Cc1cccc(OCC(=O)NCC(=O)N/N=C/c2cc(Br)cc(Br)c2O)c1 19.1%
CN(CC(=O)Nc1ccc(C#N)cc1)Cc1ccc(Cl)cc1 19.9%
CN(C(=O)CSc1nc(-c2ccc(C(C)(C)C)cc2)c(C#N)c(=O)[nH]1)C1CCCCC1 20.1%
CC(OC(=O)C1=COCCO1)C(=O)Nc1ncc(Cl)cc1Cl (stereo not given) 3.49%
OC(c1ccc(F)cc1)(C1CCCCC1)C(CN1CCOCC1)c1ccccc1 (stereo not given) 23.5%
CC(Sc1ccc(S(=O)(=O)N2CCN(C)CC2)cn1)C(=O)NC1(C#N)CCCCC1 (stereo not given) 22.4%
O=C(COC(=O)C12CC3CC(CC(C3)C1)C2)NNC(=O)c1ccccc1 21.4%
CCCCCCCCCCCCCC(=O)O 22.4%
O=C1OC(c2ccccc2)=N/C1=C/c1cccc(OC(=O)c2cccs2)c1 15.5%
O=S(=O)(Oc1ccccc1N1CCCCC1)c1ccccc1 14.5%
N=c1c[n+](-c2ccc(Cl)cc2)[n-]o1 18.1%
N#CC1(C#N)CC(C=O)=C(N)C1(C#N)CC(=O)C12CC3CC(CC(C3)C1)C2 (stereo not given) 17.2%
CC(NC(=O)c1cc2cc(Br)ccc2oc1=N)c1ccccc1 (stereo not given) 21.8%
CNC(=S)N(Cc1ccc(OC)cc1)C1CC(=O)N(c2ccc(Cl)cc2)C1=O (stereo not given) 23.9%
O=C1C(c2ccccc2)NC(=S)N1C1CCCCC1 (stereo not given) 20.2%
O=C1N(c2ccccc2)C(c2ccccc2)C12CCCCC2 (stereo not given) 24%
CCn1c(SCC(N)=O)nc2c(c1=O)C1(CCCC1)Cc1ccccc1-2 20.1%
CC(Sc1ccc(Cl)cc1)C(=O)Nc1ccc(S(=O)(=O)N2CCOCC2)cc1 (stereo not given) 20%
CCN(Cc1ccccc1)C(=O)COC(=O)c1cc(S(=O)(=O)Nc2ccccc2OC)ccc1O 23.2%
O=C(CSc1ncn[nH]1)NCCc1ccc(Cl)cc1 18.2%
O=C(NCC(c1ccco1)N1CCCCC1)c1ccc(COc2ccc(Cl)cc2)cc1 (stereo not given) 20%
CCN(C(=O)CSc1nnc(-c2ccc3c(c2)OCO3)o1)C1CCS(=O)(=O)C1 (stereo not given) 1.27%
CC1=CC(=NNS(=O)(=O)c2ccc([N+](=O)[O-])cc2)CC(C)(C)C1 23.5%
CC1CCN(S(=O)(=O)c2cccc(C(=O)N(C)C3CCS(=O)(=O)C3)c2)CC1 (stereo not given) 23.7%
Cc1ccc(S(=O)(=O)n2oc(=O)c(C3CCCCC3)c2N)cc1 23.5%
CC1CCN(S(=O)(=O)c2ccc(NC(=O)CN3CCCCCC3)cc2)CC1 20.4%
C[C@H]1CCC[C@]2(C)C[C@H]3OC(=O)C(CN4CCCCCC4)[C@H]3C=C12 (stereo not given in full) 17.8%
CCC[C@@H]1CCCO[C@@](C(=O)NCc2ccccn2)(C(F)(F)F)C1 20%
Cc1ccc(OCCC(=O)OCC(=O)NC2CCCC(C)C2C)cc1 (stereo not given) 21.5%
Cc1cc(NC(=S)N(Cc2ccc(Br)cc2)Cc2ccc(C(=O)O)cc2)ccc1Cl 1.23%
Cn1c(=O)oc2cc(S(=O)(=O)NCCC(=O)NCCc3ccc(Cl)cc3)ccc21 19.6%
COc1cc(/C=N/NS(=O)(=O)c2ccc(C(C)(C)C)cc2)cc([N+](=O)[O-])c1O 14.5%

inhibition, active:
O=S(=O)(Nc1ncccn1)c1ccc(NC(=S)NCCc2ccc(Cl)cc2)cc1 36.6%
C[C@@H]1CN([C@H](C)CO)C(=O)c2cccc(NC(=O)NC3CCCCC3)c2O[C@@H]1CN(C)C(=O)Nc1ccc(C(F)(F)F)cc1 55.7%
Cc1ccccc1S(=O)(=O)N1[C@@H](c2ccc(Br)cc2)C(C(=O)O)=CC[C@H]1c1ccc(Cl)cc1 83.2%
CC1(C)C(=O)N(c2ccccc2)C1c1ccccc1O (stereo not given) 36.5%
O=c1[nH]c2c(s1)C(c1ccccc1)C1C3CCC(C3)C1S2 (stereo not given) 36.8%
COc1ccc(NC(=O)N(C)C[C@H]2Oc3c(NC(=O)Nc4ccc(C(F)(F)F)cc4)cccc3C(=O)N([C@H](C)CO)C[C@@H]2C)cc1 28.7%
Cc1ccc(S(=O)(=O)N2[C@@H](c3ccc(Br)cc3)C(C(=O)O)=CC[C@H]2c2ccc(C(C)C)cc2)cc1 93.5%
O=[N+]([O-])c1ccc(O)c(/C=N/Nc2nc3ccccc3[nH]2)c1 28.4%
O=C1NC[C@@H](c2ccccc2)OC(=O)[C@H](Cc2ccc(F)cc2)CC/C=C/C[C@H]1CC(=O)N(CCO)Cc1ccccc1 52.6%
O=C(COc1ccc(Cl)cc1)NC1=NN(c2ccccc2)C(=O)C1 67.5%
CC(C)(C)C1CCC2(CC1)C(C#N)=C(SCC(=O)Nc1ccccc1)NC(=O)C2C#N (stereo not given) 55%
O=C1NC[C@H](c2ccccc2)OC(=O)[C@H](Cc2ccc(F)cc2)C/C=C\C[C@H]1CC(=O)N(CCO)Cc1ccccc1 49.6%
CC(CCc1ccccc1)NC(=O)COC(=O)C12CC3CC(CC(Br)(C3)C1)C2 (stereo not given) 38.2%
CCN(Cc1ccccc1)c1ccc(/C=N/NS(=O)(=O)c2cccc([N+](=O)[O-])c2)cc1 63.5%
NS(=O)(=O)c1cccc(NC(=O)CC23CC4CC(C2)CC(CC(=O)Nc2cccc(S(N)(=O)=O)c2)(C4)C3)c1 27.4%
CC(C)(C)[C@H]1COC(=O)[C@@H](Cc2ccc(F)cc2)C/C=C\C[C@@H](CC(=O)N[C@H](CO)Cc2ccccc2)C(=O)N1 62.1%
O=C(CN1CCN(S(=O)(=O)c2ccc(Cl)cc2)CC1)c1ccc(O)c(O)c1 33.2%
COc1cc(C(c2c(C(=O)O)[nH]c3ccccc23)c2c(C(=O)O)[nH]c3ccccc23)ccc1OCc1ccccc1 37.9%
Cc1ccc(SCc2[nH]nc3c2C2(CCSCC2)C(C#N)=C(N)O3)cc1 32.9%
Clc1ccc(SCCCCn2ccnc2)cc1 62.5%
N=C(N)c1ccc(N=Nc2c(O)ccc3c2[nH]c2ccccc23)cc1 33.4%
C=C1C(=O)[C@@]23[C@H](O)C[C@@H]4C(C)(C)CC[C@H](O)[C@@]4(C)[C@@H]2CC[C@@H]1[C@H]3O 84.8%
COc1cc(/C=C(\CCC(=O)O)c2nc3ccccc3s2)ccc1OCC(=O)Nc1c(Cl)cccc1Cl 57.7%
CCC(Sc1nc(-c2cccc(OC)c2)c(C#N)c(=O)[nH]1)C(=O)Nc1nnc(C(C)C)s1 (stereo not given) 34.6%
CCCCOc1ccc(CNC(=O)NS(=O)(=O)c2ccc(OCC(C)C)cc2)cc1 57.7%
COc1ccc(N2CCN(C(=O)CCNC(=O)c3ccc(C(C)(C)C)cc3)CC2)cc1 62.3%
O=C(O)CCN1C(=O)C2C3CC(C2C1=O)C1C(c2ccccc2)c2sc(=O)[nH]c2SC31 (stereo not given) 79.6%
O=C(O)CCn1cc(/C=C/C(=O)c2ccc(Cl)cc2)c(-c2cccc(Br)c2)n1 47.4%
N#Cc1c(NC(=O)Cn2c(=O)oc3ccccc32)oc(-c2ccccc2)c1-c1ccccc1 45%
CCOC(=O)C1CCCN(C(=O)Cc2c(C(=O)O)[nH]c3ccccc23)C1 (stereo not given) 28.4%
O=C(c1cc([N+](=O)[O-])ccc1N1CCN(S(=O)(=O)c2ccc(Cl)c(Cl)c2)CC1)N1CCOCC1 27.3%
CC1CC(C)CN(C(=O)Cc2c(C(=O)O)[nH]c3ccc(Cl)cc23)C1 (stereo not given) 73.8%
O=C(O)CN1C(=O)C2C3CC(C2C1=O)C1C(c2ccccc2)c2sc(=O)[nH]c2SC31 (stereo not given) 59.3%
Cn1c(=S)[nH]c2sc3c(c2c1=O)CCC(C(C)(C)C)C3 (stereo not given) 41.1%
O=C(C[C@@H]1C/C=C\C[C@@H](Cc2ccc(F)cc2)C(=O)OC[C@H]2CCCN2C1=O)N[C@H](CO)Cc1ccccc1 32.1%
CCOCCCNC(=O)Cc1c(C(=O)O)[nH]c2ccc(Cl)cc12 26.3%
Nc1nc(C2CCCCC2)cs1 55.7%
Nc1nc(-c2cccc(F)c2)cs1 36.3%
CC(Sc1ccc(Br)cc1)C(N)=O (stereo not given) 27.6%
O=c1[nH]c(CN2CCN(c3ccc([N+](=O)[O-])cc3)CC2)nc2ccsc12 31.1%
